USP17 block – blocks human USP17 ubiquitin-rhodamine cleavage; inhibition, % at 50 µM; hit rate 6.5% among 47,000; purified USP17, Ub-rhodamine cleavage fluorescence, 3 h; A8MUK1
USP8 block – blocks human USP8 ubiquitin-rhodamine cleavage; AID 1645853; purified USP8, Ub-rhodamine cleavage fluorescence, 30 min; inhibition, % at 20 µM; hit rate 4.2% among 47,000
USP28 inh – human USP28 deubiquitinase inhibition. Q96RU2. purified USP28, Ub-rhodamine cleavage fluorescence, 30 min. inhibition, % at 25 µM. hit rate 3% among 47,000
USP10 inh – blocks human USP10 ubiquitin-rhodamine cleavage. hit rate 1.1% among 47,000. Q14694. purified USP10, Ub-rhodamine fluorescence, 60 min. inhibition, % at 20 µM. AID 1645856
USP30 inh – human USP30 deubiquitinase inhibition. purified USP30, Ub-rhodamine cleavage fluorescence. inhibition, % at 25 µM. hit rate 5.3% among 47,000. AID 1645860
* marks the source's active call; other numbers are inactive results; . = no result shown. The list is not random: actives were taken first. Their share in the collection is about 14%. Rule as the data show it: active = inhibition above about 30%; inactive = the rest.

SMILES	USP17 block	USP8 block	USP28 inh	USP10 inh	USP30 inh
COc1ccccc1CC(=O)N(C)C(c1ccccc1)c1ccccc1	27	-5	26	10	52*
CCOC(=O)c1ccc(NC(=O)CSc2nnc(CNC(=O)c3ccc(OC)cc3)o2)cc1	33*	0	4	5	35*
CC(C)c1ccc(NC(=O)CCCNC(=O)c2cn(C)nc2C(F)(F)F)cc1	-3	4	5	-5	18
COc1ccccc1-c1noc2ncnc(N(Cc3ccco3)CC3CCCO3)c12 (configuration not stated)	18	12	17	3	36*
Oc1ccc2ccccc2c1CN1CCN(c2ncccn2)CC1	36*	0	.	0	.
COc1ccccc1NC(=O)C1=CCN(Cc2ccc(F)cc2)CC1	-29	-15	-15	-7	-68
Cn1ccc2c(cc(C(=O)NCCC3=CCCCC3)n2C)c1=O	3	-4	55*	-1	14
C/C(=C\Cc1c(O)cc(C)c(C=O)c1O)CC[C@@]1(C)[C@H](C)CCC(=O)[C@@H]1C	50*	13	7	37*	28
CN1C(=O)c2ccccc2C(C(=O)Nc2nc3ccccc3s2)C1c1cccs1 (configuration not stated)	37*	-25	-8	1	-15
COc1cc2ncn(CC(=O)N[C@@H](Cc3ccccc3)C(=O)O)c(=O)c2cc1OC	-9	-32	-5	-1	0
COc1ccc(CCNC(=O)[C@H](CCSC)NC(=O)N2CCn3c2nc2ccccc23)cc1OC	35*	16	21	0	75*
Cc1ccc(NC(=O)/C=C/c2cccc(C(F)(F)F)c2)c(O)c1	58*	1	27	6	45*
COc1ccccc1NC(=O)N1CCCC1c1nc(-c2cccc(Cl)c2)no1 (configuration not stated)	12	11	17	8	40*
Cc1nccc(C(=O)N2C[C@@H]3OCC(=O)N(CCc4ccccc4)[C@H]3C2)n1	1	3	0	-1	-2
O=c1oc2ccccc2c(NCc2ccc3c(c2)OCO3)c1CN1CCCC1	31*	0	17	-2	12
O=C(CSc1nnc2ccccn12)Nc1ccc2[nH]c(=O)[nH]c2c1	6	1	-11	-2	-123
Cc1nn(-c2ccccc2)c2c1N(CC(=O)NCCCN1CCCCC1C)C(=O)CS2 (configuration not stated)	-32	-91	-103	-5	-480
CSc1ncccc1C(=O)Nc1ccnn1Cc1ccccc1	-12	-11	-9	1	-8
Cc1ccc(-c2nn3c(N4CCCC4)cc(C)nc3c2C)cc1	22	-2	-5	-2	-3
O=C(COc1ccc(F)cc1)Nc1cnc(-c2ccc(Cl)cc2)nc1	74*	95*	23	7	35*
O=S(=O)(NCc1ccc2c(c1)OCO2)c1ccc(N2CCOCC2)nc1	13	-1	15	1	24
CC(=O)Nc1ccc(NC(=O)c2sccc2Oc2ccc([N+](=O)[O-])cc2)cc1	1	-37	0	-1	12
O=C(N[C@@H]1CC[C@@H](Oc2cccc(F)c2)[C@H](O)[C@H]1O)c1ccc(F)cc1	1	8	-5	2	2
CC(C)(C)c1cc(CCC(=O)Nc2c3c(nc4c2CCC4)CCCC3)cc(C(C)(C)C)c1O	0	8	34*	-8	77*
COc1ccc(C(=O)/C=C\c2cn(-c3ccccc3)nc2-c2cccs2)cc1	-3	2	-12	1	-14
SMILES	USP17 block	USP8 block	USP28 inh	USP10 inh	USP30 inh
CC(=O)Nc1ccc(SCc2nnc(-c3ccccc3)o2)cc1	-7	1	45*	2	-2
Cc1cc2nc(N3CCOCC3)n(CC(=O)Nc3cccc(F)c3)c(=O)c2n1C	38*	19	-1	0	13
COc1ccccc1-c1nc(-c2cn(-c3cccc(Cl)c3)nn2)no1	-18	96*	20	71*	46*
CC1(C)c2[nH]c3ccccc3c2C[C@@H]2C(=O)N(CCCN3CCOCC3)CC(=O)N21	-20	-17	-21	-8	-75
Cc1c(C)n(C)c2ccc(C(=O)NC3CCN(Cc4ccccc4)CC3)cc12	0	-50	35*	-5	-33
CC(C)CC1Nc2ccc(C(=O)NCCCN3CCCC3)cc2NC1=O (configuration not stated)	38*	85*	0	2	5
COc1ccc(-c2cc3nc([C@H](C)NC(=O)CC4CCCC4)nn3cn2)cc1	18	3	0	26	8
COc1cccc(-c2nnc(-c3ccccc3NC(=O)c3ccc(C(C)(C)C)cc3)o2)c1	4	-1	-2	4	6
NC(=O)C1CN(C(=O)C2(Cc3ccccc3)CCOCC2)C1	16	4	5	-1	19
O=C(Nc1ccccc1-c1nc2ccccc2[nH]1)c1ccc(Br)cc1	-12	11	-10	4	-7
COc1ccc(S(=O)(=O)N(Cc2cccnc2)Cc2cc3ccccc3[nH]c2=O)cc1	-21	-37	-15	0	-26
O=C(O)c1ccc(Cn2cnc3ccccc3c2=O)o1	-12	10	6	-2	-16
COc1ccc(NC(=O)Nc2cccc(-c3nnc(-c4ccccc4)o3)c2)cc1OC	20	14	18	5	51*
O=S(=O)(c1ccccc1)c1cnc(-c2ccccc2)nc1Oc1ccc(F)cc1F	15	12	13	2	36*
Cc1ccc(-n2c(Cc3cccc4ccccc34)nnc2SCC(=O)NC2CCS(=O)(=O)C2)c(C)c1 (configuration not stated)	42*	24	0	0	-1
O=C(NCCc1nc2ccccc2n1CCOc1ccccc1Cl)C1CCCCC1	64*	83*	30*	38*	55*
O=C(CN1CCN(c2ccccc2F)CC1)c1ccc2c(c1)CCN2	-7	-34	-2	-1	0
COc1cc(NC(=O)CSc2nc3ncccc3o2)ccc1Cl	47*	85*	1	-4	-82
O=C(CSc1ncnc2c1oc1ccccc12)Nc1ccc(Cl)c(Cl)c1	23	-1	.	0	.
Cc1ccc(C(=O)N2CCc3c(c(-c4nc(C5CC5)no4)nn3C)C2)cc1C	10	13	9	0	24
CNS(=O)(=O)c1cc(C(=O)NCc2ccccc2)ccc1Cl	3	0	9	1	20
Cc1ccnc(SCc2cc(=O)c(OC(=O)c3c(F)cccc3Cl)co2)n1	39*	31*	16	0	26
Cc1cc(N2CCN(C(=O)c3ccc(F)cc3)CC2)nc(N2CCCC2)n1	-5	-2	-3	0	1
Cc1nc2sc3c(NC4CCCCC4)ncnc3c2c2c1COC(C)(C)C2	-8	0	-1	-2	0
